In the supplement of paper PMC6607015:
Where a name gives a salt, the structure may show the parent alone.

Experiments:
Conditions in all cases: compound concentration in added solution (µM; 5 µl added to 20 µl cells): 10; 18 h
[1] = system: A431; test: LBPA endosome anti-LBPA integrated intensity (sum per cell), Z-score; higher = more LBPA staining
Outline: (§1)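 Four 20× images per well were taken of HeLa MZ or A431 cells that had been seeded at 3,500 per well in 20 µl onto 5 µl of 10 µM compound solution in duplicate 384-well imaging plates. Before imaging, cells were incubated 18 h, fixed in 4% PFA and stained with 6C4 anti-LBPA antibody, filipin, propidium iodide and CellTracker green. Values are Z-scores normalised in AcuityXpress from MetaXpress-derived per-cell integrated LBPA or filipin intensity, either whole-cell or within LBPA endosomes.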

[2] = system: HeLa MZ; test: as above
Outline: as §1

[3] = system: A431; test: whole-cell filipin (free cholesterol) integrated intensity, Z-score; higher = more cholesterol staining
Outline: as §1

[4] = system: HeLa MZ; test: as above
Outline: as §1

[5] = system: A431; test: filipin (cholesterol) integrated intensity within LBPA endosomes, Z-score; higher = more cholesterol in LBPA endosomes
Outline: as §1

[6] = system: HeLa MZ; test: as above
Outline: as §1

SMILES: Clc1ccc(CSC(Cn2ccnc2)c2ccc(Cl)cc2Cl)cc1 (centres undefined) [Sulconazole nitrate]
- LBPA endosome anti-LBPA integrated intensity (z-score) [1]: 0.249
- LBPA endosome anti-LBPA integrated intensity (z-score) [2]: 1.59
- whole-cell filipin (z-score) [3]: 1.22
- whole-cell filipin (z-score) [4]: 1.32
- filipin (z-score) [5]: 0.361
- filipin (z-score) [6]: 0.461

SMILES: CCN1CCN(C(=O)N[C@@H](C(=O)N[C@@H]2C(=O)N3[C@@H]2SC(C)(C)[C@@H]3C(=O)O)c2ccccc2)C(=O)C1=O [Piperacillin sodium salt]
- LBPA endosome anti-LBPA integrated intensity (z-score) [1]: -0.232
- LBPA endosome anti-LBPA integrated intensity (z-score) [2]: -0.383
- whole-cell filipin (z-score) [3]: -0.0934
- whole-cell filipin (z-score) [4]: -0.425
- filipin (z-score) [5]: -0.285
- filipin (z-score) [6]: -0.478

SMILES: CC(=O)OCC(=O)[C@@]12OC3(CCCC3)O[C@@H]1C[C@H]1[C@@H]3CCC4=CC(=O)C=C[C@]4(C)[C@@]3(F)[C@@H](O)C[C@@]12C [Amcinonide]
- LBPA endosome anti-LBPA integrated intensity (z-score) [1]: -0.0445
- LBPA endosome anti-LBPA integrated intensity (z-score) [2]: 0.215
- whole-cell filipin (z-score) [3]: 0.476
- whole-cell filipin (z-score) [4]: 0.977
- filipin (z-score) [5]: -0.0127
- filipin (z-score) [6]: 0.16

SMILES: COc1ccc(NS(=O)(=O)c2ccc(N)cc2)nn1 [Sulfamethoxypyridazine]
- LBPA endosome anti-LBPA integrated intensity (z-score) [1]: -0.55
- LBPA endosome anti-LBPA integrated intensity (z-score) [2]: -1.31
- whole-cell filipin (z-score) [3]: -0.449
- whole-cell filipin (z-score) [4]: -0.237
- filipin (z-score) [5]: -0.455
- filipin (z-score) [6]: -0.522

SMILES: C[C@]12CC[C@@H]3c4ccc(O)cc4CC[C@H]3[C@@H]1CCC2=O [Estrone]
- LBPA endosome anti-LBPA integrated intensity (z-score) [1]: -0.124
- LBPA endosome anti-LBPA integrated intensity (z-score) [2]: 0.505
- whole-cell filipin (z-score) [3]: -0.166
- whole-cell filipin (z-score) [4]: -0.0664
- filipin (z-score) [5]: -0.236
- filipin (z-score) [6]: -0.151

SMILES: CCc1ccc(CCOc2ccc(CC3SC(=O)NC3=O)cc2)nc1 (centres undefined) [Pioglitazone]
- LBPA endosome anti-LBPA integrated intensity (z-score) [1]: -0.492
- LBPA endosome anti-LBPA integrated intensity (z-score) [2]: -0.449
- whole-cell filipin (z-score) [3]: -0.697
- whole-cell filipin (z-score) [4]: -0.748
- filipin (z-score) [5]: -0.5
- filipin (z-score) [6]: -0.629

SMILES: CCOC(=O)n1ccn(C)c1=S [Carbimazole]
- LBPA endosome anti-LBPA integrated intensity (z-score) [1]: -0.395
- LBPA endosome anti-LBPA integrated intensity (z-score) [2]: 0.106
- whole-cell filipin (z-score) [3]: -0.405
- whole-cell filipin (z-score) [4]: -0.308
- filipin (z-score) [5]: -0.513
- filipin (z-score) [6]: -0.531

SMILES: CCC[C@@H]1C[C@@H](C(=O)N[C@@H]([C@H]2O[C@H](SC)[C@H](O)[C@@H](O)[C@H]2O)[C@H](C)Cl)N(C)C1 [Clindamycin hydrochloride]
- LBPA endosome anti-LBPA integrated intensity (z-score) [1]: -0.543
- LBPA endosome anti-LBPA integrated intensity (z-score) [2]: -0.18
- whole-cell filipin (z-score) [3]: -0.979
- whole-cell filipin (z-score) [4]: -0.574
- filipin (z-score) [5]: -0.567
- filipin (z-score) [6]: -0.563

SMILES: OC(CCCN1CCCCC1)(c1ccccc1)c1ccccc1 [Diphenidol hydrochloride]
- LBPA endosome anti-LBPA integrated intensity (z-score) [1]: -0.218
- LBPA endosome anti-LBPA integrated intensity (z-score) [2]: 0.517
- whole-cell filipin (z-score) [3]: -0.613
- whole-cell filipin (z-score) [4]: -0.594
- filipin (z-score) [5]: -0.133
- filipin (z-score) [6]: -0.0129

SMILES: CCN(CC)CCN[C@@H](C(=O)OCCC(C)C)c1ccccc1 [Camylofine chlorhydrate]
- LBPA endosome anti-LBPA integrated intensity (z-score) [1]: -0.334
- LBPA endosome anti-LBPA integrated intensity (z-score) [2]: 0.886
- whole-cell filipin (z-score) [3]: -0.446
- whole-cell filipin (z-score) [4]: -0.605
- filipin (z-score) [5]: -0.28
- filipin (z-score) [6]: 0.0537

SMILES: CO[C@@]1(NC(=O)C2SC(=C(C(N)=O)C(=O)O)S2)C(=O)N2C(C(=O)O)=C(CSc3nnnn3C)CS[C@@H]21 (some centres undefined) [Cefotetan]
- LBPA endosome anti-LBPA integrated intensity (z-score) [1]: -0.675
- LBPA endosome anti-LBPA integrated intensity (z-score) [2]: -1.41
- whole-cell filipin (z-score) [3]: -0.843
- whole-cell filipin (z-score) [4]: -0.864
- filipin (z-score) [5]: -0.604
- filipin (z-score) [6]: -0.594

SMILES: CC1CS(=O)(=O)CCN1/N=C/c1ccc([N+](=O)[O-])o1 (centres undefined) [Nifurtimox]
- LBPA endosome anti-LBPA integrated intensity (z-score) [1]: -0.541
- LBPA endosome anti-LBPA integrated intensity (z-score) [2]: -0.54
- whole-cell filipin (z-score) [3]: 0.0023
- whole-cell filipin (z-score) [4]: -0.211
- filipin (z-score) [5]: -0.444
- filipin (z-score) [6]: -0.628

SMILES: C[C@H](O)C(=O)Nc1c(I)c(C(=O)NC(CO)CO)c(I)c(C(=O)NC(CO)CO)c1I [Iopamidol]
- LBPA endosome anti-LBPA integrated intensity (z-score) [1]: -0.637
- LBPA endosome anti-LBPA integrated intensity (z-score) [2]: -1.5
- whole-cell filipin (z-score) [3]: -0.34
- whole-cell filipin (z-score) [4]: -0.1
- filipin (z-score) [5]: -0.494
- filipin (z-score) [6]: -0.379

SMILES: c1ccc2[nH]c(-c3cscn3)nc2c1 [Tiabendazole]
- LBPA endosome anti-LBPA integrated intensity (z-score) [1]: -0.626
- LBPA endosome anti-LBPA integrated intensity (z-score) [2]: -1.01
- whole-cell filipin (z-score) [3]: -0.678
- whole-cell filipin (z-score) [4]: -0.558
- filipin (z-score) [5]: -0.54
- filipin (z-score) [6]: -0.645

SMILES: COc1cc(C(=O)OCCCN2CCCN(CCCOC(=O)c3cc(OC)c(OC)c(OC)c3)CC2)cc(OC)c1OC [Dilazep dihydrochloride]
- LBPA endosome anti-LBPA integrated intensity (z-score) [1]: 3.35
- LBPA endosome anti-LBPA integrated intensity (z-score) [2]: 1.34
- whole-cell filipin (z-score) [3]: 3.19
- whole-cell filipin (z-score) [4]: 3.53
- filipin (z-score) [5]: 3.75
- filipin (z-score) [6]: 4.35

SMILES: CC1=C(/C=C/C(C)=C/C=C/C(C)=C\C(=O)O)C(C)(C)CCC1 [Isotretinoin]
- LBPA endosome anti-LBPA integrated intensity (z-score) [1]: -0.383
- LBPA endosome anti-LBPA integrated intensity (z-score) [2]: -0.562
- whole-cell filipin (z-score) [3]: -0.622
- whole-cell filipin (z-score) [4]: -0.961
- filipin (z-score) [5]: -0.488
- filipin (z-score) [6]: -0.54

SMILES: CCCCNC(=O)NS(=O)(=O)c1ccc(C)cc1 [Tolbutamide]
- LBPA endosome anti-LBPA integrated intensity (z-score) [1]: -0.288
- LBPA endosome anti-LBPA integrated intensity (z-score) [2]: 0.292
- whole-cell filipin (z-score) [3]: -0.409
- whole-cell filipin (z-score) [4]: -0.426
- filipin (z-score) [5]: -0.47
- filipin (z-score) [6]: -0.503

SMILES: N#Cc1ccc(C(c2ccc(C#N)cc2)n2cncn2)cc1 [Letrozole]
- LBPA endosome anti-LBPA integrated intensity (z-score) [1]: -0.371
- LBPA endosome anti-LBPA integrated intensity (z-score) [2]: 0.276
- whole-cell filipin (z-score) [3]: 0.375
- whole-cell filipin (z-score) [4]: 0.337
- filipin (z-score) [5]: -0.552
- filipin (z-score) [6]: -0.548

SMILES: Cc1cccc(C)c1NC(=O)C1CCCCN1C (centres undefined) [Mepivacaine hydrochloride]
- LBPA endosome anti-LBPA integrated intensity (z-score) [1]: -0.256
- LBPA endosome anti-LBPA integrated intensity (z-score) [2]: 0.0426
- whole-cell filipin (z-score) [3]: 0.297
- whole-cell filipin (z-score) [4]: 0.327
- filipin (z-score) [5]: -0.328
- filipin (z-score) [6]: -0.202

SMILES: CC(C)NCC(O)c1ccc(O)c(O)c1 (single isomer, unassigned; (-)) [(-)-Isoproterenol hydrochloride]
- LBPA endosome anti-LBPA integrated intensity (z-score) [1]: -0.173
- LBPA endosome anti-LBPA integrated intensity (z-score) [2]: -0.052
- whole-cell filipin (z-score) [3]: 0.672
- whole-cell filipin (z-score) [4]: -0.415
- filipin (z-score) [5]: -0.458
- filipin (z-score) [6]: -0.467

SMILES: CN1C2CCCC1CC(NC(=O)c1nn(C)c3ccccc13)C2 (centres undefined) [Granisetron]
- LBPA endosome anti-LBPA integrated intensity (z-score) [1]: 0.179
- LBPA endosome anti-LBPA integrated intensity (z-score) [2]: 1.05
- whole-cell filipin (z-score) [3]: 0.826
- whole-cell filipin (z-score) [4]: 0.449
- filipin (z-score) [5]: -0.132
- filipin (z-score) [6]: 0.382

SMILES: Nc1nc(N)c2nc(-c3ccccc3)c(N)nc2n1 [Triamterene]
- LBPA endosome anti-LBPA integrated intensity (z-score) [1]: 0.172
- LBPA endosome anti-LBPA integrated intensity (z-score) [2]: -1.01
- whole-cell filipin (z-score) [3]: -0.647
- whole-cell filipin (z-score) [4]: -1.14
- filipin (z-score) [5]: -0.443
- filipin (z-score) [6]: -0.487

SMILES: CN(C)CCOC(C)(c1ccccc1)c1ccccn1 (centres undefined) [Doxylamine succinate]
- LBPA endosome anti-LBPA integrated intensity (z-score) [1]: -0.48
- LBPA endosome anti-LBPA integrated intensity (z-score) [2]: 0.575
- whole-cell filipin (z-score) [3]: -0.578
- whole-cell filipin (z-score) [4]: -0.502
- filipin (z-score) [5]: -0.488
- filipin (z-score) [6]: -0.154

SMILES: COc1ccc2[nH]c([S+]([O-])Cc3ncc(C)c(OC)c3C)nc2n1 (centres undefined) [Tenatoprazole]
- LBPA endosome anti-LBPA integrated intensity (z-score) [1]: -0.331
- LBPA endosome anti-LBPA integrated intensity (z-score) [2]: 0.434
- whole-cell filipin (z-score) [3]: -0.478
- whole-cell filipin (z-score) [4]: 0.112
- filipin (z-score) [5]: -0.438
- filipin (z-score) [6]: -0.258
